Assay outcomes deposited in PubChem BioAssay by The Scripps Research Institute Molecular Screening Center.
Rows were chosen to be rich in hits. Some 2.8% of all compounds tested hit in one or more screens of this group.
PME-1 inh: PME-1 (human) inhibition; Q9Y570; recombinant PME-1, FP-Rh probe fluorescence polarization; inhibition, % at 5.9 µM; 320,000 compounds, 0.53% hits;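 active = inhibition above the campaign mean of all compounds plus 3 SD, cut at about 26% in these data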;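 also: competitive labeling of PME-1 active site by serine hydrolase directed probe; inhibitors block probe labeling so polarization falls and inhibition rises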
Target sequence (Q9Y570 whole entry, looked up): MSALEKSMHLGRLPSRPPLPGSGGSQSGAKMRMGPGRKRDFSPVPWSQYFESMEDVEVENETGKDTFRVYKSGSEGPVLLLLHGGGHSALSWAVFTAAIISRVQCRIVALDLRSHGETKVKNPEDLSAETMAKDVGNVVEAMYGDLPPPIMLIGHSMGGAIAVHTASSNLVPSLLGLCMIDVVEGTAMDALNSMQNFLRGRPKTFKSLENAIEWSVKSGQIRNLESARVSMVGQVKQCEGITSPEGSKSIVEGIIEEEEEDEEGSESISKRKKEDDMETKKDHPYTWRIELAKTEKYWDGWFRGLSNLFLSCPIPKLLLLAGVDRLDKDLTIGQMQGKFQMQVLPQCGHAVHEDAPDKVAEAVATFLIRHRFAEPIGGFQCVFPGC
PAFAH1B3 inh: inhibitors of human PAFAH1B3. 340,000 compounds, 0.28% hits. recombinant PAFAH1B3, FP-rhodamine probe, fluorescence polarization. inhibition, % at 3.39 µM. AID 492972;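 active = inhibition above the screen-wide average of all tested compounds plus 3 SD, cut at about 25% in these data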
Target sequence (Q15102 whole entry, looked up): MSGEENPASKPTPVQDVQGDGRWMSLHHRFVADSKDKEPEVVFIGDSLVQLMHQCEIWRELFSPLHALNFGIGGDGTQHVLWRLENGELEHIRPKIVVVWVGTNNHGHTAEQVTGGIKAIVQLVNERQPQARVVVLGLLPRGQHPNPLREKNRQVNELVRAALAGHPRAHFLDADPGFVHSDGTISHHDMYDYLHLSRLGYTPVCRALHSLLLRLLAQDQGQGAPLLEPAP
pPAFAH inh: pPAFAH (human) enzyme inhibition; inhibition, % at 3.39 µM; recombinant pPAFAH, FP-rhodamine probe fluorescence polarization; 330,000 compounds, 1.5% hits;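 active = inhibition above the mean inhibition across the screen plus 3 SD, cut at about 25% in these data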;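 also: inhibitors block binding of the rhodamine activity-based probe so polarization drops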
PAFAH1B2 FP inh: inhibitors of human PAFAH1B2; inhibition, % at 3.39 µM; recombinant PAFAH1B2, FP-rhodamine activity probe, fluorescence polarization; AID 492953; 340,000 compounds, 1.2% hits; P68402;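 active = inhibition above the mean of all tested compounds plus 3 SD, cut at about 24% in these data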
PAFAH2 inh: PAFAH2 (human) inhibition | recombinant PAFAH2, FP-rhodamine activity probe, fluorescence polarization | inhibition, % at 3.39 µM | 340,000 compounds, 0.99% hits | AID 492956;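 active = inhibition above the mean over all tested compounds plus 3 SD, cut at about 30% in these data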;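 also: inhibitors block probe labeling of enzyme so polarization drops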
Fam108B inh: counter-screen for RBBP9 inhibitors: inhibitors of mouse Fam108B; recombinant Fam108B, FP-Rh probe fluorescence polarization; inhibition, % at 9.51 µM; 300,000 compounds, 0.33% hits;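 active = inhibition above the screen mean inhibition plus 3 SD, computed separately per campaign, cut at about 18% in these data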;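 also: inhibitors lower polarization as less probe binds the enzyme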
PAFAH2 confirm: confirmation of human PAFAH2 inhibitors; shares compounds with PAFAH2 inh; inhibition, % at 3.39 µM; 2,300 compounds, 65% hits; recombinant PAFAH2, FP-rhodamine activity probe, fluorescence polarization;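 active = mean inhibition over three repeats above a set limit taken from the earlier primary screen, cut at about 30% in these data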;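 also: inhibitor blocks binding of rhodamine activity probe so polarization falls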
Large screens that a line does not name were inactive (follow-up assays come after a bar, where shown).

O=C(O)/C=C/c1ccc(Cn2ccnc2)cc1	none
CC1CCC(NC(=O)COC(=O)c2ccc3ncsc3c2)CC1 (centres undefined)	PAFAH2 inh 82.7 (no result: Fam108B inh) | PAFAH2 confirm 69.2
CCS(=O)(=O)c1ccc(O)c(NC(=O)NC2CCCCC2)c1	PAFAH2 inh 81.0 | PAFAH2 confirm 64.2
CCN(CC(=O)NCc1cccs1)C(=O)c1ccc(NS(=O)(=O)c2cccc([N+](=O)[O-])c2)cc1	none
CCCCCCCc1nc2nc(C)c(Br)c(=O)n2[nH]1	PAFAH2 inh 38.1 | PAFAH2 confirm 34.9
O=C(NNC(=O)c1cc(Cl)ccc1O)c1cccs1	PAFAH2 inh 76.5 | PAFAH2 confirm 72.7
Cc1ccc(NC(=O)COC(=O)c2sccc2C)cc1S(=O)(=O)N1CCOCC1	PAFAH2 inh 81 | PAFAH2 confirm 72
CCOc1ccc(S(=O)(=O)Nc2cc(SCC(=O)O)c(O)c3ccccc23)cc1	none (no result: PME-1 inh, pPAFAH inh, Fam108B inh)
O=c1c2cnn(-c3ccccc3)c2nc(-c2ccco2)n1-c1ccccc1	none
CCc1cc(/C(Cc2ccccn2)=N\O)c(O)cc1O	none
COc1ccc(C(=O)OCC(=O)NC2CC2)cc1[N+](=O)[O-]	PAFAH2 inh 31.2 | PAFAH2 confirm inactive
CCCCNC(=O)COC(=O)c1ccc(Cl)c(S(=O)(=O)N2CCCC2)c1	PAFAH2 inh 43.9 | PAFAH2 confirm inactive
COc1ccc(C(=O)OCC(=O)NC2CCCCCC2)cc1OC	PAFAH2 inh 93.2 (no result: Fam108B inh) | PAFAH2 confirm 82.6
CC(C)=CC(=O)OCC(=O)Nc1cccc([N+](=O)[O-])c1	PAFAH2 inh 76.1 | PAFAH2 confirm 74.9
Cc1ccc(NC(=O)COC(=O)/C=C/c2cccs2)c(C)c1	PAFAH2 inh 55.6 | PAFAH2 confirm 41.6
CCN1C(=O)N(C)C(N(O)C(=O)NC)C1(C)C (centres undefined)	PAFAH2 inh 55.7 | PAFAH2 confirm inactive
COc1ccc(C(=O)OCCOc2cccc(Cl)c2)cc1S(=O)(=O)N1CCOCC1	PAFAH2 inh 35.0 | PAFAH2 confirm inactive
O=C(COC(=O)c1ccccc1)NC1CCCCCC1	PAFAH2 inh 86.3 (no result: PME-1 inh, Fam108B inh) | PAFAH2 confirm 78.2
O=S(=O)(NCC1CCCO1)c1ccc(NS(=O)(=O)c2ccc(F)cc2)cc1 (centres undefined)	none
C/C(=N/OC(=O)c1c(F)cccc1F)c1nccs1	none
Cc1ccc(S(=O)(=O)Nc2ncnc3ccccc23)cc1	none
CCOc1ccc(C(=O)OCC(=O)NC2CCCC2)cc1OCC	PAFAH2 inh 84.5 | PAFAH2 confirm 82.1
O=C(NCCc1ccc(C(F)(F)F)cc1)C1CCC(=O)N(CCCc2ccccc2)C1 (centres undefined)	PAFAH2 inh 53.0 | PAFAH2 confirm 53.4
CCOc1ccc(NS(=O)(=O)c2cc(C(=O)N3CCCC3)ccc2Cl)cc1	none
Cc1cccc(C(=O)NNC(=O)c2ccccc2O)c1	PAFAH2 inh 35.0 | PAFAH2 confirm inactive
CC(C)(C)OC(=O)N[C@@H](Cc1ccccc1)C(=O)N[C@@H](CO)[C@H](O)[C@@H]1C[C@@H]1C(=O)NC1CC1	none
COc1ccc(NC(=O)C2CCN(S(=O)(=O)c3ccc4c(c3)NC(=O)CO4)CC2)cc1	none
O=C(O)COc1ccccc1/C=C1\SC(=S)N(/N=C/c2ccccc2O)C1=O	PAFAH2 inh 41.9 | PAFAH2 confirm 31.9
CC(=O)Nc1ccc2nc(NC(=O)CN3CCOCC3)sc2c1	none
COc1cc2c(cc1OC)-c1cc(N3CCc4ccccc43)nc(=O)n1CC2	PAFAH2 inh 52.6 | PAFAH2 confirm 40.6
Cc1ccc(C(=O)OCC(=O)NC2CC2)s1	PAFAH2 inh 70.1 (no result: PME-1 inh, Fam108B inh) | PAFAH2 confirm 55.2
CCc1nc2ccc(C(=O)N(C)CC(=O)Nc3cccc(F)c3)cc2nc1CC	none (no result: Fam108B inh)
Cc1ccsc1C(=O)OC(C)C(=O)Nc1ccc(Cl)cn1 (centres undefined)	none (no result: PME-1 inh, Fam108B inh)
Cc1cc(NC(=O)c2cnn3c(C(F)(F)F)cc(-c4ccccc4)nc23)no1	PAFAH2 inh 29.6 | PAFAH2 confirm inactive
O=C(O)CN1C(=O)/C(=C\c2ccccc2OCc2ccc(Cl)cc2)SC1=S	PAFAH2 inh 30.1 | PAFAH2 confirm inactive
CC1(C)Cc2c(cnn2-c2cccc(F)c2)C(NC(=O)c2ccc[n+]([O-])c2)C1 (centres undefined)	none (no result: PME-1 inh, pPAFAH inh, Fam108B inh)
O=C1NC(Cc2ccc(O)cc2)c2nc3cc(Cl)ccc3c(=O)n2-c2cc(Cl)ccc21 (centres undefined)	none (no result: PME-1 inh, pPAFAH inh, Fam108B inh)
O=c1cc(O)c2ccc(O)cc2o1	none
Cc1ccc(CNC(=O)CS(=O)(=O)c2cn(CC(=O)N3CCOCC3)c3ccccc23)cc1	none
Cc1cccn2c(=O)c(C=NCCO)c(NCc3ccco3)nc12	none
COc1ccc(NC(=O)c2ccc(-c3nn(C)c(=O)c4ccccc34)cc2)cc1	PAFAH2 inh 35 | PAFAH2 confirm inactive
O=C(COC(=O)c1cccc(S(=O)(=O)N2CCCCCC2)c1)Nc1ccccc1C(F)(F)F	PAFAH2 inh 58 (no result: Fam108B inh) | PAFAH2 confirm 36
COc1ccc(NC(=O)COC(=O)C2CCCCC2)c([N+](=O)[O-])c1	PAFAH2 inh 29.7 | PAFAH2 confirm inactive
CCOc1ccccc1CN1CCC(N2CCOCC2)CC1	none
Cc1ccsc1C(=O)OCC(=O)NC1CC1	PAFAH2 inh 32.6 (no result: PME-1 inh, Fam108B inh) | PAFAH2 confirm inactive
Cc1ccc(C(=O)c2ccccc2C(=O)OCC(=O)Nc2cccc([N+](=O)[O-])c2)cc1	PAFAH2 inh 72.6 | PAFAH2 confirm 76.5
CC(Oc1ccc2c3c(c(=O)oc2c1)CCCC3)C(=O)NCC1CCC(C(=O)O)CC1 (centres undefined)	none
O=C(NC(=S)NNC(=O)c1ccccc1O)c1cccs1	PAFAH2 inh 45.4 | PAFAH2 confirm 36.2
Cc1nc2c(C(=O)NCc3ccccc3)c[nH]n2c(=O)c1Cl	none
COc1ccc(CCN(CC(=O)NCc2ccc(F)cc2)C(=O)c2snc(C(N)=O)c2N)cc1OC	none
O=c1cc(-c2ccc(Cl)cc2)[nH][nH]1	none
COc1ccc(/C=C/C(=O)OCC(=O)N2CCCC2)c(OC)c1	none (no result: Fam108B inh)
O=C(COC(=O)C1=COCCO1)NC1CCCCC1	PAFAH2 inh 57.5 | PAFAH2 confirm 55.5
COc1ccc(C(=O)OCC(=O)Nc2ccccc2)cc1[N+](=O)[O-]	PAFAH2 inh 71.0 | PAFAH2 confirm 72.8
O=C(CSC1=NS(=O)(=O)c2cc(F)ccc2N1)NCc1ccc(F)cc1	none
CCS(=O)(=O)c1ccc(O)c(NC(=O)COc2ccccc2)c1	PAFAH2 inh 47.5 | PAFAH2 confirm 43.7
COc1cccc2sc(Nc3nnc(-c4ccc(F)cc4)o3)nc12	PAFAH2 inh 64.8 | PAFAH2 confirm inactive
Cc1[nH]c2ccccc2c1SCc1nnc(SCc2ccc(Cl)cc2)n1C	PAFAH2 inh 30.1 | PAFAH2 confirm 30.4
COc1ccc(NC(=O)COC(=O)CCc2ccc(S(=O)(=O)N3CCOCC3)cc2)cc1Cl	none (no result: PME-1 inh, Fam108B inh)
